Source: PubChem BioAssay (NCATS)
Results filed as inconclusive are left out. Activity calls are given as the source filed them. Calls follow the shape of the dose curve; as a rule, active = well fitted curve in the direction sought with a large enough effect; inconclusive = small, poorly fitted or top-dose-only effect, or another doubt; inactive = no such curve, though single readings can be large; an effect the other way counts as inactive or inconclusive.

Experiments:
[1] = target: ATP-dependent 6-phosphofructokinase (Trypanosoma brucei brucei) (UniProt O15648); assay: qHTS Assay to Find Inhibitors of T. brucei phosphofructokinase: hit validation (AID 492961);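 also: luminescence reports ADP formed as PFK phosphorylates fructose-6-phosphate with ATP; % is scaled to controls: 0 for no effect and ±100 for the full control effect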
Chain of ATP-dependent 6-phosphofructokinase (Trypanosoma brucei brucei) (O15648 whole entry, looked up): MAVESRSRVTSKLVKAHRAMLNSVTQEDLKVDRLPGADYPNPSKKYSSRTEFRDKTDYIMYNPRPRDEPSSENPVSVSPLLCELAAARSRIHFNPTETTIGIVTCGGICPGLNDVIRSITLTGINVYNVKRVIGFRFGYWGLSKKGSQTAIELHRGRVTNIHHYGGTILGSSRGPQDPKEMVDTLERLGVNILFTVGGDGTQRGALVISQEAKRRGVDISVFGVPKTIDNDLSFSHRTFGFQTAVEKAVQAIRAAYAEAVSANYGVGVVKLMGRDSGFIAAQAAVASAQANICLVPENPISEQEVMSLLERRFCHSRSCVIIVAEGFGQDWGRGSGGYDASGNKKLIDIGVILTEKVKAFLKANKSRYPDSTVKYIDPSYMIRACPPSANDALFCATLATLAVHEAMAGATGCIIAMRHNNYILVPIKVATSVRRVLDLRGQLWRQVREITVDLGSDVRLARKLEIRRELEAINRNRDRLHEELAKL
In short: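 In this biochemical qHTS validation, titrated compounds were tested against 1.25 nM PFK with 0.1 mM ATP and 0.5 mM F6P. Percent activity came from controls lacking or containing enzyme.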

[2] = qHTS profiling for inhibitors of Plasmodium falciparum proliferation (AID 504749); also: potency is read from the fitted curve at half-maximal effect;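 as to activity, negative = inhibition: 0% = DMSO vehicle and full inhibition = artemisinin control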; as to all read-outs here: nearly all actives have a fitted effect of over 60% in size; conditions: P. falciparum in erythrocytes, SYBR Green DNA, 72 h; for activity, negative = inhibition: at 28.7 µM (top of the series)
In short: (§1)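 Infected RBCs, 0.3% parasitemia/2.5% Hct final; cpd 72 h, 37 C, 5% CO2; lysis buffer with saponin/triton/SYBR Green I, o/n RT dark; FI 485/535; norm. to artemisinin (0.29 uM) and DMSO.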

3D7 = assay: as above; conditions: P. falciparum in erythrocytes, SYBR Green DNA, 72 h; series mostly up to 28.7 µM
In short: as §1

7G8 = assay: as above; conditions: P. falciparum in erythrocytes, SYBR Green DNA, 72 h; series mostly up to 28.7 µM
In short: as §1

AS120 = assay: as above; conditions: P. falciparum in erythrocytes, SYBR Green DNA, 72 h; series mostly up to 28.7 µM
In short: as §1

ATS189 = assay: as above; conditions: P. falciparum in erythrocytes, SYBR Green DNA, 72 h; series mostly up to 28.7 µM
In short: as §1

CP185 = assay: as above; conditions: P. falciparum in erythrocytes, SYBR Green DNA, 72 h; series mostly up to 28.7 µM
In short: as §1

CP191 = assay: as above; conditions: P. falciparum in erythrocytes, SYBR Green DNA, 72 h; series mostly up to 28.7 µM
In short: as §1

CP192 = assay: as above; conditions: P. falciparum in erythrocytes, SYBR Green DNA, 72 h; series mostly up to 28.7 µM
In short: as §1

CP194 = assay: as above; conditions: P. falciparum in erythrocytes, SYBR Green DNA, 72 h; series mostly up to 28.7 µM
In short: as §1

CP201 = assay: as above; conditions: P. falciparum in erythrocytes, SYBR Green DNA, 72 h; series mostly up to 28.7 µM
In short: as §1

CP203 = assay: as above; conditions: P. falciparum in erythrocytes, SYBR Green DNA, 72 h; series mostly up to 28.7 µM
In short: as §1

CP237 = assay: as above; conditions: P. falciparum in erythrocytes, SYBR Green DNA, 72 h; series mostly up to 28.7 µM
In short: as §1

CP238 = assay: as above; conditions: P. falciparum in erythrocytes, SYBR Green DNA, 72 h; series mostly up to 28.7 µM
In short: as §1

CP247 = assay: as above; conditions: P. falciparum in erythrocytes, SYBR Green DNA, 72 h; series mostly up to 28.7 µM
In short: as §1

CP286 = assay: as above; conditions: P. falciparum in erythrocytes, SYBR Green DNA, 72 h; series mostly up to 28.7 µM
In short: as §1

CP291 = assay: as above; conditions: P. falciparum in erythrocytes, SYBR Green DNA, 72 h; series mostly up to 28.7 µM
In short: as §1

DIV30 = assay: as above; conditions: P. falciparum in erythrocytes, SYBR Green DNA, 72 h; series mostly up to 28.7 µM
In short: as §1

HB3 = assay: as above; conditions: P. falciparum in erythrocytes, SYBR Green DNA, 72 h; series mostly up to 28.7 µM
In short: as §1

P94_40 = assay: as above; conditions: P. falciparum in erythrocytes, SYBR Green DNA, 72 h; series mostly up to 28.7 µM
In short: as §1

COc1cccc(OC)c1C(=O)NC1C(=O)N2C1SC(C)(C)C2C(=O)O (stereo unspecified)
inactive: Potency [1] | activity, negative = inhibition ([2]; parasite line A) 11.2% | activity, negative = inhibition ([2]; parasite line B) -9.69% | Potency (3D7) | Potency (7G8) | Potency (AS120) | Potency (ATS189) | Potency (CP185) | Potency (CP191) | Potency (CP192) | Potency (CP194) | Potency (CP201) | Potency (CP203) | Potency (CP237) | Potency (CP238) | Potency (CP247) | Potency (CP286) | Potency (CP291) | Potency (DIV30) | Potency (HB3) | Potency (P94_40)

CCC(C(=O)O)C1OC(C(C)C(O)C(C)C(=O)C(CC)C2OC3(C=CC(O)C4(CCC(C)(C5CCC(O)(CC)C(C)O5)O4)O3)C(C)CC2C)C(C)CC1C (stereo unspecified)
active: Potency ([2]; parasite line A) 0.141 µM | Potency ([2]; parasite line B) 0.158 µM | Potency (3D7) 0.1 µM | Potency (7G8) 0.0794 µM | Potency (AS120) 0.0794 µM | Potency (ATS189) 0.158 µM | Potency (CP185) 0.224 µM | Potency (CP191) 0.1 µM | Potency (CP192) 0.169 µM | Potency (CP194) 0.0757 µM | Potency (CP201) 0.0953 µM | Potency (CP203) 0.0379 µM | Potency (CP237) 0.0562 µM | Potency (CP238) 0.199 µM | Potency (CP247) 0.112 µM | Potency (CP286) 0.141 µM | Potency (CP291) 0.0601 µM | Potency (DIV30) 0.0675 µM | Potency (HB3) 0.0794 µM | Potency (P94_40) 0.0708 µM
inactive: Potency [1]

CC12C=CC(=O)C=C1[C@@H](F)CC1C2C(O)CC2(C)C1CC[C@]2(O)C(=O)CO (stereo partly specified)
inactive: Potency [1] | activity, negative = inhibition ([2]; parasite line A) 4.43% | activity, negative = inhibition ([2]; parasite line B) 5.63% | Potency (3D7) | Potency (7G8) | Potency (AS120) | Potency (ATS189) | Potency (CP185) | Potency (CP191) | Potency (CP192) | Potency (CP194) | Potency (CP201) | Potency (CP203) | Potency (CP237) | Potency (CP238) | Potency (CP247) | Potency (CP286) | Potency (CP291) | Potency (DIV30) | Potency (HB3) | Potency (P94_40)

CC1CCC(C(C)C)C(O)C1 (stereo unspecified)
inactive: Potency [1] | activity, negative = inhibition ([2]; parasite line A) 7.33% | activity, negative = inhibition ([2]; parasite line B) 4.66% | Potency (3D7) | Potency (7G8) | Potency (AS120) | Potency (ATS189) | Potency (CP185) | Potency (CP191) | Potency (CP192) | Potency (CP194) | Potency (CP201) | Potency (CP203) | Potency (CP237) | Potency (CP238) | Potency (CP247) | Potency (CP286) | Potency (CP291) | Potency (DIV30) | Potency (HB3) | Potency (P94_40)

NC(C(=O)O)c1ccc(O)cc1 (stereo unspecified)
inactive: Potency [1] | activity, negative = inhibition ([2]; parasite line A) 3.02% | activity, negative = inhibition ([2]; parasite line B) 9.1% | Potency (3D7) | Potency (7G8) | Potency (AS120) | Potency (ATS189) | Potency (CP185) | Potency (CP191) | Potency (CP192) | Potency (CP194) | Potency (CP201) | Potency (CP203) | Potency (CP237) | Potency (CP238) | Potency (CP247) | Potency (CP286) | Potency (CP291) | Potency (DIV30) | Potency (HB3) | Potency (P94_40)

C[S+](C)CC[C@H](N)C(=O)O
inactive: Potency [1] | activity, negative = inhibition ([2]; parasite line A) 2.14% | activity, negative = inhibition ([2]; parasite line B) 12.4% | Potency (3D7) | Potency (7G8) | Potency (AS120) | Potency (ATS189) | Potency (CP185) | Potency (CP191) | Potency (CP192) | Potency (CP194) | Potency (CP201) | Potency (CP203) | Potency (CP237) | Potency (CP238) | Potency (CP247) | Potency (CP286) | Potency (CP291) | Potency (DIV30) | Potency (HB3) | Potency (P94_40)

C=CC1CN2CCC1CC2[C@@H](O)c1ccnc2ccc(OC)cc12 (stereo partly specified)
active: Potency ([2]; parasite line A) 0.0501 µM | Potency ([2]; parasite line B) 0.0562 µM | Potency (3D7) 0.0794 µM | Potency (7G8) 0.0501 µM | Potency (AS120) 0.398 µM | Potency (ATS189) 0.316 µM | Potency (CP185) 0.501 µM | Potency (CP191) 0.224 µM | Potency (CP192) 0.757 µM | Potency (CP194) 0.536 µM | Potency (CP201) 1.07 µM | Potency (CP203) 0.426 µM | Potency (CP237) 0.891 µM | Potency (CP238) 0.891 µM | Potency (CP247) 1 µM | Potency (CP286) 0.282 µM | Potency (CP291) 0.478 µM | Potency (DIV30) 0.338 µM | Potency (HB3) 0.158 µM | Potency (P94_40) 0.251 µM
inactive: Potency [1]

O=C1[C@@H]2C[C@@H]3C[C@H]1C[C@@](O)(C3)C2
inactive: Potency [1] | activity, negative = inhibition ([2]; parasite line A) -0.632% | activity, negative = inhibition ([2]; parasite line B) 11.7% | Potency (3D7) | Potency (7G8) | Potency (AS120) | Potency (ATS189) | Potency (CP185) | Potency (CP191) | Potency (CP192) | Potency (CP194) | Potency (CP201) | Potency (CP203) | Potency (CP237) | Potency (CP238) | Potency (CP247) | Potency (CP286) | Potency (CP291) | Potency (DIV30) | Potency (HB3) | Potency (P94_40)

O=C1C(I)=CC(=C(c2cc(I)c(O)c(I)c2)c2ccccc2C(=O)O)C=C1I
inactive: Potency [1] | activity, negative = inhibition ([2]; parasite line A) 1.17% | activity, negative = inhibition ([2]; parasite line B) -0.638% | Potency (3D7) | Potency (7G8) | Potency (AS120) | Potency (ATS189) | Potency (CP185) | Potency (CP191) | Potency (CP192) | Potency (CP194) | Potency (CP201) | Potency (CP203) | Potency (CP237) | Potency (CP238) | Potency (CP247) | Potency (CP286) | Potency (CP291) | Potency (DIV30) | Potency (HB3) | Potency (P94_40)

CC(=O)OCC(=O)[C@@]1(O)CCC2C3C[C@H](C)C4=CC(=O)C=CC4(C)C3C(O)CC21C (stereo partly specified)
inactive: Potency [1] | activity, negative = inhibition ([2]; parasite line A) 2.49% | activity, negative = inhibition ([2]; parasite line B) 4.17% | Potency (3D7) | Potency (7G8) | Potency (AS120) | Potency (ATS189) | Potency (CP185) | Potency (CP191) | Potency (CP192) | Potency (CP194) | Potency (CP201) | Potency (CP203) | Potency (CP237) | Potency (CP238) | Potency (CP247) | Potency (CP286) | Potency (CP291) | Potency (DIV30) | Potency (HB3) | Potency (P94_40)

Cc1cn([C@H]2CC(F)[C@@H](CO)O2)c(=O)[nH]c1=O (stereo partly specified)
inactive: Potency [1] | activity, negative = inhibition ([2]; parasite line A) 6.21% | activity, negative = inhibition ([2]; parasite line B) 4.03% | Potency (3D7) | Potency (7G8) | Potency (AS120) | Potency (ATS189) | Potency (CP185) | Potency (CP191) | Potency (CP192) | Potency (CP194) | Potency (CP201) | Potency (CP203) | Potency (CP237) | Potency (CP238) | Potency (CP247) | Potency (CP286) | Potency (CP291) | Potency (DIV30) | Potency (HB3) | Potency (P94_40)
